The structures appear in SMILES notation. The panel holds about 83,000 compounds, 20% with a hit somewhere; the sample as a whole holds those more often.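 Treatment: one concentration, 48 hours, 96-well format. Scoring: percent growth, with anything below 10 considered active.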 A number with no mark means an inactive call. The source made the active and inactive calls.

This experiment deals with HL-60(TB) leukemia. Put plainly: NCI-60 one-dose screen, 48 h (100 = growth as untreated, 0 = no growth, -100 = all killed). Conditions: 10 µM unless noted.
Turning to `COc1cccc(C(=O)NNc2nc(Cl)nc(N3CCN(C(c4ccccc4)c4ccccc4)CC3)n2)c1`, the growth is 0.787% (active). Turning to `Cc1c(Cn2cc(COc3ccc(Br)cc3)nn2)c(C)c(Cn2cc(COc3ccc(Br)cc3)nn2)c(C)c1Cn1cc(COc2ccc(Br)cc2)nn1`, the growth was 89.8%. Consider `CC12CCC(CC1)C(C)(C)O2`, for which the growth is 103%. Turning to `COc1cccc2c1c1nc3cc(C)c(C)cc3nc1n2CCN(C)C`, the growth was 15.3%.

In the case of `COc1cc(/C=C2\CN(C)C/C(=C\c3cc(CN4CCOCC4)c(O)c(OC)c3)C2=O)cc(CN2CCOCC2)c1O`, the growth is 32.6%. The same measure for `OCC1OC(n2cnc3c(NCc4ccco4)ncnc32)C(O)C1O` (configuration not stated): -26.3% (active); for `O=c1cc(-c2ccccc2)[nH]c(=S)[nH]1`: 104%; for `O=C(Nc1ccc(Cl)cc1)c1cc2c(cc1O)[nH]c1ccccc12`: -24.5% (active). Regarding `Nc1ccc([N+](=O)[O-])cc1N=C/C=C/c1ccccc1`, the growth was 9.14% (active). The same measure for `O=S(=O)(Oc1ccc(-c2ccc3sccc3c2)cc1)c1ccc(F)cc1`: 97.1%. For the compound `Cc1cc(C)cc(Nc2ccc([N+](=O)[O-])c(NCCN3CCOCC3)n2)c1`, the growth was -13.9% (active). In the case of `CSc1nc(N)c2c(n1)NC(c1ccccc1)C1CCc3ccccc3C1=N2` (configuration not stated), the growth is 26.4%. For `Cc1c(C(=O)/C=C/Nc2c(Cl)cc(S(N)(=O)=O)cc2Cl)sc2nc3ccccc3n12`, the growth was 101%. Take `O=C(Nc1nc(-c2ccc(Br)cc2)cs1)c1cc(-c2ccc(Br)cc2)nc2ccc(Cl)cc12`: the growth was 96.6%. Regarding `CC(=O)c1c(OCC#N)ccc2c(C)cc(=O)oc12`, the growth was 81.6%.

Take `COc1cc(-c2ccc[nH]2)[nH]c1/C=C1\N=C(C)C(CC(=O)OCC(C)(C)C)=C1C`: the growth was -44.5% (active). Take `Cc1cc(O)ccc1C1=NN(c2ccc(S(C)(=O)=O)cc2)C(=O)CC1`: the growth was 52.6%. With `CCCCCCCCCC(=O)Oc1ccc(/C(=C(/C)Cc2cccc(OC)c2)c2ccc(OCCN(C)C)cc2)cc1`, the growth was 112%.

As to `CCOC(=O)c1cocc1C(=O)O`, the growth is 80.9%. Next, `Fc1cccc(CNc2c3ccccc3nc3ccccc23)c1`: 47%; `O=C(CCSc1nnc2n(Cc3ccccc3)c(=O)c3c4c(sc3n12)CCCC4)N1CCN(c2ccccc2)CC1`: 106%. Turning to `C=CCOC(=O)C1=C(C)NC2=C(C(=O)CC(C)(C)C2)C1c1ccc(OC)cc1` (configuration not stated), the growth was 80.6%. As for `CCOC(=O)C(Cc1ccccc1)n1c(O)c(C=Nc2ccc(C(=O)OCCN(CC)CC)cc2)sc1=O` (configuration not stated), the growth is 97.8%.

As to `COc1ccc2nc(-n3nc(C)cc3C)c(-n3nc(C)cc3C)nc2c1`, the growth was 104%. `CSc1ccc(N2C(=N)C(=S)N(c3ccc(C)cc3)C2=O)cc1`: the growth is 101%. On to `O=Cc1c(OCc2cnnn2CC(=O)Nc2ccc(Br)cc2)ccc2ccccc12`, for which the growth was 105%. `Cc1cc2c(-c3nc4ccccc4[nH]3)c(O)c(O)cc2c(O)c1-c1c(C)cc2c(-c3nc4ccccc4[nH]3)c(O)c(O)cc2c1O`: the growth is -11.2% (active).

The record behind these values is PubChem BioAssay (NCI).
